# Bioassay records from PubChem.
# Rab9 promoter act: Rab9 promoter activation. Huh7 Rab9 promoter-luciferase reporter, luminescence, 24 h. Potency, µM (titrated, usually from 9.22 µM), for inactives: at the highest dose activation, negative = inhibition, hits mostly activators. 320,000 compounds, 2.8% hits. AID 485297; also: % of control where 0% means no effect; nearly all actives have a fitted effect of over 60% in size
#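 Luciferase signal after 10 min detection reagent at ambient indicates Rab9 promoter upregulation; stably transfected Huh7 cells were treated 24 h with compound in DMSO at 37 °C, 5% CO2.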
# NPC1 promoter act: activators of NPC1 promoter. Huh7 NPC1 promoter luciferase reporter, 24 h. Potency, µM (doses to about 9.22 µM), without a hit: at the top dose activation, most hits filed as activators. 320,000 compounds, 2.4% hits; also: % of control where 0% means no effect; nearly all actives have a fitted effect of over 60% in size
#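 Quantitative HTS used a cell-based reporter: Huh7 cells stably bearing the NPC1 promoter upstream of luciferase were treated with compounds for 24 h, and promoter activation was read as luminescence.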
# FLuc counter: firefly luciferase modulation, counter-screen for miR-21 project | Potency, µM (highest dose often 57.5 µM), for the others: at the top dose activity change, negative = inhibition, most hits filed as inhibitors | P08659 | purified FLuc, Km substrates, luminescence inhibition | 360,000 compounds, 6.9% hits;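 also: plate controls were vehicle for no effect and reference inhibitor for full effect; nearly all actives have a fitted effect of over 55% in size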
# Target sequence (P08659 whole entry, looked up): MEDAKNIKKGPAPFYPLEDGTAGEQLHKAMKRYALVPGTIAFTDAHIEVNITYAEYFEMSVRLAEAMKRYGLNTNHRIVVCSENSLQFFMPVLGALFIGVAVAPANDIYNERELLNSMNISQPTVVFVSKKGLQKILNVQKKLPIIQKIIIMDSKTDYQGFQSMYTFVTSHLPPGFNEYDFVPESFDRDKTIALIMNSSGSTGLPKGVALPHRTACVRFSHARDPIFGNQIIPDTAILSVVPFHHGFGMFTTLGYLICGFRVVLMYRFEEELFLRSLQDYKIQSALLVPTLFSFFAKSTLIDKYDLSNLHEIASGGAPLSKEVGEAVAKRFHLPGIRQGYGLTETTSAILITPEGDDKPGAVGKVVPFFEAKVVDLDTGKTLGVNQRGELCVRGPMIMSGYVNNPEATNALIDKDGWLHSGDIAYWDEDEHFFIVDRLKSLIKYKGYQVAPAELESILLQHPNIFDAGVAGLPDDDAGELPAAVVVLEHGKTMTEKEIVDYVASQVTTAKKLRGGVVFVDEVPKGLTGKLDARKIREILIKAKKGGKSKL
#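 Purified P. pyralis luciferase, 10 nM final, with Km-level 10 uM D-luciferin and 10 uM ATP in 50 mM Tris acetate pH 7.5, 10 mM Mg acetate, 0.01% Tween-20, 0.05% BSA; 6-point qHTS titration about 60 µM downward; luminescence read.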
# SMN2 splice enh: enhancers of SMN2 splice variant expression. 210,000 compounds, 2.8% hits. Potency, µM (titrated, usually from 46.1 µM), inactives show top-dose activity change, positive = activation, usual class: activators. HEK293 SMN2-luciferase splicing reporter, luminescence, 30-36 h. AID 1458; also: % of control where 0% means no effect; nearly all actives have a fitted effect of over 55% in size
#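 HEK293 cells carry an SMN2 minigene-luciferase reporter in which exon 7 inclusion puts luciferase in frame. Cells were seeded at 2000 cells/well, attached for 10-12 hours, then exposed to compounds for 30-36 hours at 37C before ONE-Glo luminescence.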
# ELG1 genotoxic: inducers of genotoxicity in HEK293T ELG1-luciferase cells. AID 504466. HEK293T ELG1-luciferase reporter, luminescence, 16 h. Potency, µM (doses to about 46 µM), inactives show top-dose activity change, positive = activation, usual class: activators. 330,000 compounds, 1.3% hits; also: % of control where 0% means no effect; nearly all actives have a fitted effect of over 60% in size
#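 Step 1: seed 2,000 HEK293T ELG1-luciferase cells per well. Step 2: add compound or DMSO, incubate 16 hr at 37 °C. Step 3: ONE-Glo, 30 min at room temperature, read luminescence.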
# p53 reactivation: restores transcriptional activity of mutant p53 | H1299 p53-A138V BP100-luciferase reporter, luminescence, 24 h | 320,000 compounds, 0.063% hits | AID 504706 | Potency, µM (highest dose often 92.2 µM), for the others: at the highest dose activity change, positive = activation, hits mostly activators; also: % of control where 0% means no effect; nearly all actives have a fitted effect of over 45% in size
#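 p53-null H1299 cells stably carrying temperature-sensitive p53-A138V and a BP100-luciferase reporter were pinned with compounds (4-point, 1:5 series) and held 24 hrs at 37 deg C. Luminescence was read 10 min after detection reagent.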
# Active calls of the source: *; ? = inconclusive; . = no result given; [ ] = another dose, or the depositor's remark. A selection: hits, their analogues and other compounds. The true share with any hit is near 7.4%. Calls follow the shape of the dose curve; as a rule, active = well fitted curve in the direction sought with a large enough effect; inconclusive = small, poorly fitted or top-dose-only effect, or another doubt; inactive = no such curve, though single readings can be large; an effect the other way counts as inactive or inconclusive. Potency is read from the fitted curve at half-maximal effect.
SMILES,Rab9 promoter act,NPC1 promoter act,FLuc counter,SMN2 splice enh,ELG1 genotoxic,p53 reactivation
Cc1cc(/C=N/NC(N)=S)c(C)n1-c1cccc(Cl)c1,-7%,-3%,-5%,-18%,-2%,-4%
COc1ccc(OCCn2c(=O)sc3ccccc32)cc1,?,?,19µM*,?,?,1%
Cn1c(CN2CCCCC2)nc2cc(NC(=O)c3cccc(Br)c3)ccc21,-17%,-1%,?,-54%,16%,4%
CN(C)C=Nc1ccc2nn(-c3ccccc3)nc2c1,1µM*,2.8µM*,5.4µM*,5µM*,?,19%
COc1ccc(N2CCN(C(=O)c3c(C)oc4ncnc(N5CCCCC5)c34)CC2)cc1,.,.,-7%,.,.,.
O=C(Nc1ccc2c(c1)C(=O)NC2=O)c1ccc2ncsc2c1,?,?,?,11µM*,?,-2%
CCOc1cc(C(=O)NC(CC(=O)O)c2ccc(OC3CCCC3)cc2)cc(OCC)c1OCC (centres undefined),-1%,-4%,-1%,.,-3%,1%
Cc1ccc(S(=O)(=O)NCC(c2ccco2)N2CCN(c3ccccc3F)CC2)cc1 (centres undefined),.,.,3%,.,.,.
O=C(O)C1CCCCC1C(=O)Nc1cc(C(F)(F)F)ccc1Cl (centres undefined),-4%,-2%,-6%,.,0%,4%
Cc1nnc(NC(=O)C2COc3ccccc3O2)s1 (centres undefined),?,?,24µM*,28%,?,?
O=C(c1cnccn1)N1CCC2(CCCN(C(c3ccccc3)c3ccccc3)C2)CC1,.,.,.,-39%,.,.
Cn1nc2sc3ccccc3n2c(=O)c1=O,-5%,11%,-2%,.,-2%,-3%
Clc1ccc(/C(Cc2nc3ccccc3[nH]2)=N\Nc2ccccc2)cc1,2.8µM*,3.5µM*,13µM*,.,?,17%
CC(=O)c1c(C(C)=O)c(C)n(-c2ccc3ncccc3c2)c1C,-9%,-4%,0%,.,-6%,-6%
c1csc(CNc2ncncc2-c2ccc3c(c2)OCO3)c1,.,.,.,-27%,.,.
COc1ccc(C(=O)N2CCC3(CCN(C(=O)Nc4ccccc4)CC3)CC2)cc1,.,.,.,-20%,.,.
COc1cccc(-c2nc(-c3ccccn3)no2)c1OC,2.5µM*,3.5µM*,13µM*,13µM*,9.2µM*,?
N#C/C(=C\c1cccs1)c1nc2ccccc2[nH]1,?,?,6.7µM*,7.9µM*,?,?
CCOC(=O)c1sc(NC(=O)c2ccco2)c(C#N)c1C,-2%,0%,13µM*,-3%,-2%,12%
CC(C)C(=O)NNC(=O)CSc1ncnc2c1cnn2-c1ccccc1Cl,-13%,-6%,-2%,.,-2%,-5%
CCCCNc1sc(S(=O)(=O)CCC)nc1S(=O)(=O)c1ccc(C)cc1,.,.,-3%,-7%,.,.
Cc1ccc(Nc2nc(CSc3nnc(-c4ccccc4C)n3C)cs2)cc1,?,?,1.9µM*,.,3%,?
COc1ccc(-c2cccc(NS(=O)(=O)c3cc(C)ccc3OC)c2)nn1,.,.,-10%,.,.,.
Clc1c(CSc2nc3ccccc3o2)nc2ccccn12,2µM*,1.6µM*,1.9µM*,14µM*,2.6µM*,?
O=C(Nc1cccc2ncccc12)c1ccc(-c2ccc(Br)cc2)o1,6%,25%,11µM*,-21%,-6%,18%
Cc1ccc2nc(NC(=O)c3ccc(Cn4cc(Cl)cn4)o3)sc2c1,14%,10%,7.6µM*,-32%,1%,?
COc1ccc(-n2c3c(cc(-c4nc(-c5ccc(C)cc5)cs4)c2=O)C(=O)CC(C)(C)C3)cc1,.,.,1%,9%,.,.
Cc1cc(C)nc(NC(=S)Nc2cccc(F)c2)c1,25%,4%,?,.,3%,4%
CC(=O)Nc1ccc(NC(=O)/C=C/c2ccc(Cl)cc2)cc1,-3%,0%,-8%,.,8%,15%
O=C(Nc1cccc(NC(=O)c2ccc(-c3ccc(Br)cc3)o2)c1)c1ccccc1,3%,13%,2.7µM*,4%,7%,0%
